# According to PubChem BioAssay (NCATS):
# Results filed as inconclusive are left out. Where a call stands in place of a potency, no number is given. Active and inactive are the calls of the source. Unless noted, calls follow the shape of the dose curve; as a rule, active = well fitted curve in the direction sought with a large enough effect in the repeat runs; inconclusive = weak or mixed curves; inactive = no such curve, though single readings can be large; an effect the other way counts as inactive or inconclusive.
# How the values were obtained:
# [1] = target: Cytochrome P450 2D6 (Homo sapiens) (UniProt P10635); experiment: Cytochrome P450 family 2 subfamily D member 6 (CYP2D6) small molecule antagonists: luciferase biochemical (cell-free) qHTS assay (AID 1645840); also: nearly all actives have a fitted effect of over 55% in size; also: potency is read from the fitted curve at half-maximal effect
# How it was run: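 P450-Glo CYP2D6 system: proluciferin substrate converted by enzyme to luciferin, read by luminescence proportional to activity. Enzyme-substrate mix with compound 10 min at room temperature, then NADPH regeneration 1 h before detection reagent.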
# [2] = target: Cytochrome P450 2C9 (Homo sapiens) (UniProt P11712); experiment: Cytochrome P450 family 2 subfamily C member 9 (CYP2C9) small molecule antagonists: luciferase biochemical (cell-free) qHTS assay (AID 1645842); also: nearly all actives have a fitted effect of over 55% in size; also: potency is read from the fitted curve at half-maximal effect
# How it was run: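 P450-Glo CYP2C9 system: proluciferin substrate with enzyme in mix containing 0.4% BSA, 10 min at room temperature, then NADPH regeneration solution added and incubated 1 h at 37C. Detection reagent stopped reaction; luminescence read after 20 min as RLU.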
# [3] = target: Cytochrome P450 3A4 (Homo sapiens) (UniProt P08684); experiment: Cytochrome P450 family 3 subfamily A member 4 (CYP3A4) small molecule antagonists: luciferase qHTS assay (AID 1645841); also: nearly all actives have a fitted effect of over 45% in size; also: potency is read from the fitted curve at half-maximal effect
# How it was run: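 Luminescent CYP3A4 activity readout: compounds plus enzyme-substrate mix 10 min at room temperature, reaction started with NADPH regenerating system for 1 h, stopped with detection reagent, read after 20 min. Ketoconazole served as control.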
# [4] = target: Cytochrome P450 3A4 (Homo sapiens) (UniProt P08684); experiment: qHTS Assay for Activators of Cytochrome P450 3A4 (AID 885; active = well fitted curve in the direction sought with a large enough effect; an effect the other way counts as inactive or inconclusive; also: nearly all actives have a fitted effect of over 65% in size)
# How it was run: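 Luminescent readout of luciferin formed from 25 uM Luciferin-PPXE (KM level) by 20 nM CYP3A4 in 200 mM KPO4, with 60 min NADPH-driven reaction at room temperature after 10 min compound exposure. Ketoconazole (57 uM) defined 100% inhibition.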
# [5] = Confirmation and Secondary Assay for Modulators of Hemoglobin Beta Chain Splicing at IVS2 654 locus (AID 910; active = well fitted curve in the direction sought with a large enough effect; an effect the other way counts as inactive or inconclusive;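 also: HeLa cells stably carrying EGFP split by mutant beta-globin IVS2-654 intron; per-well total GFP intensity by laser scanning cytometry after 2-day treatment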)
# How it was run: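 Readout: per-well total peak green fluorescence (488 nm ex, 500–520 nm em) from objects 5–250 µm, reflecting correct splicing of an EGFP-654 reporter. Compounds were applied for 2 days at 37 °C to overnight-plated HeLa EGFP-654 cells; controls were DMSO and 500 nM IVS2-654 PNA.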
# [6] = Confirmation and Secondary Assay for Modulators of Hemoglobin Beta Chain Splicing at IVS2 705 locus (AID 930; active = well fitted curve in the direction sought with a large enough effect; an effect the other way counts as inactive or inconclusive;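 also: HeLa cells stably expressing the EGFP-705 splicing reporter; GFP fluorescence per well restored by corrected splicing of the IVS2-705 intron in EGFP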)
# How it was run: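 Secondary splice-site specificity test uses HeLa expressing CMV-driven EGFP interrupted by IVS2-705; cells were treated 2 days at 37C with 500 nM antisense PNA as positive control.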
# [7] = target: ATP-dependent 6-phosphofructokinase (Trypanosoma brucei brucei) (UniProt O15648); experiment: qHTS Assay to Find Inhibitors of T. brucei phosphofructokinase: hit validation (AID 492961; active = well fitted curve in the direction sought with a large enough effect; an effect the other way counts as inactive or inconclusive;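 also: luminescence reports ADP formed as PFK phosphorylates fructose-6-phosphate with ATP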)
# How it was run: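 Measures ADP output of PFK (1.25 nM) at 0.1 mM ATP, 0.5 mM F6P, pH 8.0 TEA buffer with 5 mM MgCl2. No-enzyme wells define full inhibition; uninhibited enzyme wells define zero.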
# [8] = target: Ubiquitin carboxyl-terminal hydrolase 1 (Homo sapiens) (UniProt O94782); experiment: Inhibitors of USP1/UAF1: Pilot qHTS (AID 504865; active = well fitted curve in the direction sought with a large enough effect; an effect the other way counts as inactive or inconclusive;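 also: rhodamine fluorescence freed from ubiquitin-rhodamine substrate followed over time; top concentration of the series differs between compounds; nearly all actives have a fitted effect of over 35% in size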)
# How it was run: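 USP1/UAF1 complex (1nM) preincubated with compound 15 min at room temperature, then Ub-Rho substrate (150nM final) added. Fluorescence read kinetically at 480/540 nm, 6 reads every 60 seconds. Buffer: 50mM HEPES pH 7.8, 0.5mM EDTA, 0.1 mg/ml BSA, 1mM TCEP, 0.01% Tween-20.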
# [9] = S16 Schwann cell viability assay (CellTiter-Glo assay) (AID 624031; active = well fitted curve in the direction sought with a large enough effect; an effect the other way counts as inactive or inconclusive;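 also: cellular ATP luminescence as a viability measure; nearly all actives have a fitted effect of over 70% in size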)
# How it was run: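 This viability control uses native rat S16 Schwann cells grown in DMEM plus 10% FBS. After a 24 h compound treatment at 37 °C, CellTiter-Glo luminescence reports ATP content, scaled against DMSO-treated and cell-free wells.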
# [10] = S16 Schwann cell PMP22 intronic element firefly luciferase assay (AID 624032; active = well fitted curve in the direction sought with a large enough effect; an effect the other way counts as inactive or inconclusive; also: nearly all actives have a fitted effect of over 30% in size)
# How it was run: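 Luciferase reporter of PMP22 intronic-element expression in stably transfected S16 rat Schwann cells, read by ONE-Glo luminescence after 24 h compound exposure at 37 C. Activity scaled between DMSO (0%) and positive-control PTC124; concentration-effect curves quality-classified.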
# [11] = S16 Schwann cell PMP22 intronic element beta-lactamase assay (AID 624044; calls by dose curve; also: nearly all actives have a fitted effect of over 15% in size)
# How it was run: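 Beta-lactamase reporter under a PMP22 intronic regulatory element in stable S16 rat Schwann cells; 24 h compound exposure. 460 nm blue signal normalized between DMSO (0%) and potassium clavulanate, with 535 nm FRET tracking viability; curves classed by r2 and response.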
# CP238 = experiment: qHTS profiling for inhibitors of Plasmodium falciparum proliferation (AID 504749; active = well fitted curve in the direction sought with a large enough effect; an effect the other way counts as inactive or inconclusive; also: nearly all actives have a fitted effect of over 60% in size); settings: P. falciparum in erythrocytes, SYBR Green DNA, 72 h; series mostly up to 12.8 µM
# How it was run: (§1)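 SYBR Green fluorescence of parasite DNA, read after lysis and overnight dark incubation, measured growth over 72 h in erythrocyte culture at 0.3% parasitemia and 2.5% hematocrit. Data normalised to DMSO and 0.29 uM artemisinin, with plate-drift correction.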
# CP286 = experiment: as above; settings: P. falciparum in erythrocytes, SYBR Green DNA, 72 h; series mostly up to 12.8 µM
# How it was run: as §1
# Cytochrome P450 2D6 (Homo sapiens), sequence (P10635 whole entry, looked up): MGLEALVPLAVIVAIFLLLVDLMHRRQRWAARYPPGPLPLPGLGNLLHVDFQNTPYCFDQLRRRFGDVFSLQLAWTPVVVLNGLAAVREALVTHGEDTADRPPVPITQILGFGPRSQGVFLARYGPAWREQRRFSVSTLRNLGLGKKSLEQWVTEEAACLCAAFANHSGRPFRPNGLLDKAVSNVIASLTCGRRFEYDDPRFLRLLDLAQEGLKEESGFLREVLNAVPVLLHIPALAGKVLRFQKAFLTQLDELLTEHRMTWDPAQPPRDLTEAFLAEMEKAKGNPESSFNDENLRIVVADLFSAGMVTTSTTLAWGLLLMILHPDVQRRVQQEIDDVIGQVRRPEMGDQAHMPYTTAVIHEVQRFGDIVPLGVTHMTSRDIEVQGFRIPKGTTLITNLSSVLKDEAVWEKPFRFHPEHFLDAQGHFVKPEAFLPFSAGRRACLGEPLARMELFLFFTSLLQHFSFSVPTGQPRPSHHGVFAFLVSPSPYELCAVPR
# Cytochrome P450 2C9 (Homo sapiens), sequence (P11712 whole entry, looked up): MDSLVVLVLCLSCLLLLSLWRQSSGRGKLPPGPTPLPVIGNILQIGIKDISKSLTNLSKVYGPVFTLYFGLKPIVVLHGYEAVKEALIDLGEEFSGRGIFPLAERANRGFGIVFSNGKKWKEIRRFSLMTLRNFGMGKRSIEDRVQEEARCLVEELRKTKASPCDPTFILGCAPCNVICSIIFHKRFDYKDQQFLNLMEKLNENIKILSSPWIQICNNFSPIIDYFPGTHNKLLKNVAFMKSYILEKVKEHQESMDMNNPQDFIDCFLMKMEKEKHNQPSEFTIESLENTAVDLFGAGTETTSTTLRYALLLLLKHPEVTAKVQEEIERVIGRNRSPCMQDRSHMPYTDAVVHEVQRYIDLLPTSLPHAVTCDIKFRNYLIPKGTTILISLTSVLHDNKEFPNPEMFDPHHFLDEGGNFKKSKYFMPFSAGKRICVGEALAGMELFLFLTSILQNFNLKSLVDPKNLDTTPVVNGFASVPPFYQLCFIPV
# Cytochrome P450 3A4 (Homo sapiens), sequence (P08684 whole entry, looked up): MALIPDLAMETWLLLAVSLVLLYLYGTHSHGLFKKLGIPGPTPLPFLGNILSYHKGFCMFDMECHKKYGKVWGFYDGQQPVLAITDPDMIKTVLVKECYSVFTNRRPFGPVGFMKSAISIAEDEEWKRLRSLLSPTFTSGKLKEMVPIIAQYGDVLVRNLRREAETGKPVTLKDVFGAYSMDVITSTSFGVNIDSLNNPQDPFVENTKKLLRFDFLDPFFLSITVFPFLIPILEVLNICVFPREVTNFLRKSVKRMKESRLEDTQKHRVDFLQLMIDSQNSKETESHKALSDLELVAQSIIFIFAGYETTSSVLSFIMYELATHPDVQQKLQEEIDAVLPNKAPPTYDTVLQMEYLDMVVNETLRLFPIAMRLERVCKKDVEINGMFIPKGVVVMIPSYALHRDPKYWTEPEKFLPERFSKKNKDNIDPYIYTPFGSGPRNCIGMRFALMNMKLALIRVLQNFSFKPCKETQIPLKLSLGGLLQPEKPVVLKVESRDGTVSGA
# ATP-dependent 6-phosphofructokinase (Trypanosoma brucei brucei), sequence (O15648 whole entry, looked up): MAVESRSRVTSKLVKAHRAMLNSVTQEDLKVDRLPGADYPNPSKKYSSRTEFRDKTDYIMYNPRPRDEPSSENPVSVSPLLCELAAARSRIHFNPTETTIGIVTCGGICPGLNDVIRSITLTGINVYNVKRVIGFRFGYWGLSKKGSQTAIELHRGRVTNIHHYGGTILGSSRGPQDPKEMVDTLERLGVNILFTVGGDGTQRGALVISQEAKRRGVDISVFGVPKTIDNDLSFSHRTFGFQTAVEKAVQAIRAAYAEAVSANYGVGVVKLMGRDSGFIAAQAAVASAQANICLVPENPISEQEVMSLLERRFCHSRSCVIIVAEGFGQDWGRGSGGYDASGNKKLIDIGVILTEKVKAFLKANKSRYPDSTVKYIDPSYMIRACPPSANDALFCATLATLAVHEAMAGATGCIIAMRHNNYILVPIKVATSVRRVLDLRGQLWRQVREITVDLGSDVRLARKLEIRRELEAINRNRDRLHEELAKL
# Ubiquitin carboxyl-terminal hydrolase 1 (Homo sapiens), sequence (O94782 whole entry, looked up): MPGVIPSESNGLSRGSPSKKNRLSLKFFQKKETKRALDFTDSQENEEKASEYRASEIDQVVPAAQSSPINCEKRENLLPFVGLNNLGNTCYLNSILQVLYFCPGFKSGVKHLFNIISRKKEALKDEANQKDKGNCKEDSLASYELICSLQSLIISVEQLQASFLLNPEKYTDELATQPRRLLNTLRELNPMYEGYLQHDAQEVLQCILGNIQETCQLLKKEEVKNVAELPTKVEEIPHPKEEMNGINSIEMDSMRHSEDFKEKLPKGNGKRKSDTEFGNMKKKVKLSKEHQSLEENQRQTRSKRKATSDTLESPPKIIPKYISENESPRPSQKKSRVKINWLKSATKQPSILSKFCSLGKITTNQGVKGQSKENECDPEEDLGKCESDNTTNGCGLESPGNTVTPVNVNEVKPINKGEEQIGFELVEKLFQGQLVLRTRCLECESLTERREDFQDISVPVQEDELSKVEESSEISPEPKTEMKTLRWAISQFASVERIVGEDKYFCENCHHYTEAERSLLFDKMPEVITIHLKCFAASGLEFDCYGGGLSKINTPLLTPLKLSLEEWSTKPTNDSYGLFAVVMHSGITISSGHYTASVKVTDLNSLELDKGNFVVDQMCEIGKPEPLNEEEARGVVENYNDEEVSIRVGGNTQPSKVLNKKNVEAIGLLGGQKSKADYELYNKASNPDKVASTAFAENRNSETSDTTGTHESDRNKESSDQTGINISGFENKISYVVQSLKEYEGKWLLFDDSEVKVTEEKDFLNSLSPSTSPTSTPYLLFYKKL
structure (smiles),measurement,setting,value
CC[C@H](CO)Nc1cc(NCc2ccc(-c3ccccn3)cc2)c2ncn(C(C)C)c2n1,Potency,[1],16.9 µM (active)
same,Potency,[2],1.34 µM (active)
CCc1ccc(CNC(=O)C2CCCN(c3nnc(C)c4c(C)n(-c5ccccc5)nc34)C2)cc1 (stereo not given),Potency,[1],10.7 µM (active)
same,Potency,[3],1.9 µM (active)
same,Potency,[2],8.49 µM (active)
CCOC(=O)c1sc(NC(=O)c2c(-c3ccccc3)c(-c3ccccc3)nn(C)c2=O)nc1C,Potency,[1],inactive
COc1ccc2c(CNCCc3ccccc3OC)c(C(=O)O)n(Cc3ccc(F)cc3Cl)c2c1,Potency,[1],12 µM (active)
same,Potency,[2],12 µM (active)
CCc1ccc(C2=CC(c3cccc(C)c3)n3c(nc4ccccc43)N2)cc1 (stereo not given),Potency,[1],9.52 µM (active)
same,Potency,[2],6.01 µM (active)
O=c1c2c(on1Cc1ccccc1)CCNCC2,Potency,[1],inactive
same,Potency,[2],10.7 µM (active)
COc1ccccc1CNC(=O)C1CCCN(c2nc3ccccc3n3cccc23)C1 (stereo not given),Potency,[1],2.68 µM (active)
same,Potency,[2],0.0674 µM (active)
COc1ccc(CCNc2nc(SCc3cccc(F)c3)nc3ccccc23)cc1OC,Potency,[1],0.301 µM (active)
same,Potency,[2],0.756 µM (active)
O=C(O)CN(CC(=O)O)Cc1cc2c(-c3ccccc3C(=O)O)c3cc(CN(CC(=O)O)CC(=O)O)c(=O)cc-3oc2cc1O,Potency,[4],inactive
same,Potency,[5],inactive
same,Potency,[6],inactive
same,outcome,[7],inactive
same,Potency,[8],inactive
same,outcome,[9],inactive
same,Potency,[10],inactive
same,Potency,[11],inactive
same,Potency,[1],inactive
same,Potency,[3],inactive
same,Potency,[2],inactive
same,Potency,CP238,inactive
same,Potency,CP286,inactive
CC(C)c1ccc(Nc2c(-c3ccccn3)nc3ccccn23)cc1,Potency,[1],26.8 µM (active)
same,Potency,[2],1.2 µM (active)
Cc1ccc(S(=O)(=O)Nc2nc3n(n2)C(c2ccc(F)cc2)C=C(c2ccccc2)N3)cc1 (stereo not given),Potency,[1],inactive
same,Potency,[2],inactive
C[S+](=O)([O-])Nc1ccc(-c2ccc3nc(-c4cccc(OC(F)(F)F)c4)[nH]c3c2)cc1,Potency,[1],inactive
same,Potency,[3],inactive
COc1cccc(Cn2c(SCC(=O)N3CCN(c4ccc(F)cc4)CC3)nc3ccccc32)c1,Potency,[1],10.7 µM (active)
same,Potency,[2],2.13 µM (active)
O=C(CSc1nccn1Cc1ccc(F)cc1)Nc1nc2ccccc2s1,Potency,[1],10.7 µM (active)
same,Potency,[2],7.56 µM (active)
CCCCC1CCC(CCCC(C)CCC(=O)O)CC1 (stereo not given),Potency,[1],inactive
CCc1ccc(-n2c(SCc3ccccc3Cl)nc3[nH]ncc3c2=O)cc1,Potency,[1],15.1 µM (active)
same,Potency,[2],23.9 µM (active)
OC[C@H]1O[C@@H]2O[C@H]3[C@H](O)[C@@H](O)[C@@H](O[C@H]4[C@H](O)[C@@H](O)[C@@H](O[C@H]5[C@H](O)[C@@H](O)[C@@H](O[C@H]6[C@H](O)[C@@H](O)[C@@H](O[C@H]7[C@H](O)[C@@H](O)[C@@H](O[C@H]1[C@H](O)[C@@H]2O)O[C@@H]7CO)O[C@@H]6CO)O[C@@H]5CO)O[C@@H]4CO)O[C@@H]3CO,Potency,[1],inactive
same,Potency,[3],inactive
same,Potency,[2],inactive
